Screens from PubChem BioAssay.
Insulin prom up: insulin promoter activators in MIN6 cells, imaging, high-content screening, mouse beta cells; MIN6 insulin promoter-GFP reporter; active compounds read high; z-score at 5 µM; 190,000 tested, 0.3% active;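 active means z-score above 3 at 5 µM with at least 500 cells counted in the well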
WT yeast gro inh: growth inhibition of WT strain, primary screen, mitochondrial fusion inhibitor project, WT and mutant strains, chemical genetic | mitochondrial fusion phenotypic screen | inhibition, % at 10 µM | 190,000 tested, 2.1% active; in the data active means inhibition above about 58%; tested in S. cerevisiae
ROMK primary: ROMK potassium channel modulators, primary screen, cell-based, thallium flux, MLSMR library | 130,000 tested, 2% active | AID 1918, 2009 | ATP-sensitive inward rectifier potassium channel 1 (Homo sapiens), P48048 | B-score at 10 µM | Tet-inducible ROMK, thallium flux fluorescence; actives lie on both sides;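 active means signal ratio slope over the read window, or its plate-corrected B-score, at least 3 SD from the plate mean, either direction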;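 further: B-score of the F/F0 ratio slope over 7 to 12 s after thallium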
Insulin prom inh: inhibitors of insulin promoter-driven GFP, primary screen, imaging, TRM-6 cells (human fetal islet line), eGFP reporter, cell count. reporter expression induced with tamoxifen. inhibition, % at 2 µM. 130,000 tested, 0.9% active. AID 1273, 2008;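 active means inhibition above the mean plus 3 SD, with well images judged a real hit on visual review, cut at about 60% in these data, passing the limit was not always enough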
L major viab: Leishmania major promastigote growth inhibition, primary screen | 200,000 tested, 9% active | AID 1063, 2008 | Leishmania major promastigotes, resazurin fluorescence viability | inhibition, % at 10 µM; in the data active means inhibition above about 50%;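 further: promastigotes grown with compound for 44 hours at 28 °C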
Cl transport mod: KCC2 cotransporter modulators, thallium flux, primary screen, cell-based, HEK293 KCC2, FluoZin-2 fluorescence, MLSMR. Solute carrier family 12 member 5 (Homo sapiens), Q9H2X9. KCC2 cells, thallium flux FluoZin-2 fluorescence. B-score of Tl+ flux slope (higher = more flux/activation; lower = inhibition) at 10 µM. 190,000 tested, 2.2% active;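 active means thallium flux slope and its plate-corrected score both differing from the plate sample mean at a set confidence after two filtering rounds, in either direction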;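 further: slope of fluorescence scaled to starting intensity during 10 to 20 s after thallium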
Target sequence (Q9H2X9 whole entry, looked up): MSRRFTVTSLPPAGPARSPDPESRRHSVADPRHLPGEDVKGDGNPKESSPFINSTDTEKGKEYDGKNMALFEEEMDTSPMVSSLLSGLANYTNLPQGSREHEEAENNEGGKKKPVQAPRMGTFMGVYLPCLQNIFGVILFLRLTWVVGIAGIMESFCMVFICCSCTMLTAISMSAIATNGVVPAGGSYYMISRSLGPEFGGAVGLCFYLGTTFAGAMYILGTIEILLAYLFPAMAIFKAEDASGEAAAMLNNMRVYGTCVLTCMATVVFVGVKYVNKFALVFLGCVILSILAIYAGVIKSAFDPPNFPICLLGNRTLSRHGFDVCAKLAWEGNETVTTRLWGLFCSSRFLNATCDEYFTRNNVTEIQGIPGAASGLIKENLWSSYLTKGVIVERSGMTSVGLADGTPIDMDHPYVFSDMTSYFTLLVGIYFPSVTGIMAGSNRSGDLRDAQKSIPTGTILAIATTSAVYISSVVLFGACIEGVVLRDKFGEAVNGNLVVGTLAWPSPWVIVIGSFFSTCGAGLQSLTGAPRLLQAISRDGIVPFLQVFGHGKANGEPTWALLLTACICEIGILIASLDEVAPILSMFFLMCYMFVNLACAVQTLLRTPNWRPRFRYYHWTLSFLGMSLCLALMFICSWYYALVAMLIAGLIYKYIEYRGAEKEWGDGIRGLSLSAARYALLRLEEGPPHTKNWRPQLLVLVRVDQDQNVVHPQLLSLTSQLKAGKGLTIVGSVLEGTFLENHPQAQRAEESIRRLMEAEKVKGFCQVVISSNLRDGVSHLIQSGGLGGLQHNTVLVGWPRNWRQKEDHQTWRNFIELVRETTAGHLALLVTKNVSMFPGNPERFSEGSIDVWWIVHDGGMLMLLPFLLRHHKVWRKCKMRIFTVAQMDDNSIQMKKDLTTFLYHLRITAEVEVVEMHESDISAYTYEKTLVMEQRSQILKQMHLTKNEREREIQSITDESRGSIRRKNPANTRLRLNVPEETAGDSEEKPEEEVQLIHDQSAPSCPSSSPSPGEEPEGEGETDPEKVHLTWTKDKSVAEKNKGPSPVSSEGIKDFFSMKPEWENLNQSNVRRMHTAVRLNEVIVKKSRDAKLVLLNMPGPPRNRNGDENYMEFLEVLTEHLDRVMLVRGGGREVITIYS
Of the large screens only hits and unclear results are named; the others gave an inactive call. A selection: hits, their analogues and other compounds. The true share with any hit is near 12%.

S=C(NCc1ccc2[nH]c3c(c2c1)CCCC3)Nc1ccccc1Cl	none
Cc1cc2cc(CNC(=O)c3ccc(Br)o3)ccc2n1C	none (no result: ROMK primary, Insulin prom inh, L major viab)
O=C(O)[C@@H]1Cc2ccccc2N1	none (no result: WT yeast gro inh, ROMK primary, Insulin prom inh, L major viab)
Cc1ccccc1-c1ncc(CN2CCC(CO)(CCCc3ccccc3)CC2)cn1	WT yeast gro inh 87 (no result: Insulin prom inh)
Cc1ccn(S(=O)(=O)c2ccc(C(C)(C)C)cc2)n1	L major viab 71
CCN1/C(=C\C=C(C(C)=O)C(C)=O)Sc2ccccc21	Insulin prom up 7.73 (no result: ROMK primary)
CCN(CC)CCN1C(=O)C(O)=C(C(=O)c2ccco2)C1c1ccccn1 (stereo not given)	none
CC1CCC/C(=N\NC(=O)Nc2ccccc2)C1 (stereo not given)	none (no result: ROMK primary)
CC(C)[C@@H](C(=O)OCC(=O)Nc1ccc2c(c1)OCO2)N1C(=O)c2ccccc2C1=O	L major viab 82
O=C(Nc1ccc(Cl)c([N+](=O)[O-])c1)c1cnccn1	L major viab 83 (no result: ROMK primary)
CC1CC(C)CN(CC(O)COCCOc2ccc(Br)cc2)C1 (stereo not given)	L major viab 92
Cc1ccc2nc(Nc3nc(=O)c4ccccc4n3C)nc(C)c2c1	none (no result: WT yeast gro inh, ROMK primary, Insulin prom inh, L major viab, Cl transport mod)
CCCn1cc(NC(=O)c2cc(-c3ccccc3)on2)cn1	ROMK primary 5.58 (no result: Insulin prom up, Cl transport mod)
Cc1nc(NC(=O)COC(=O)CCS(=O)(=O)c2ccccc2Cl)c(Cl)cc1Cl	Insulin prom up 4.2, WT yeast gro inh 61 (no result: ROMK primary)
CCOC(=O)CSc1nnc(CNC(=O)c2ccc(OC)cc2OC)n1C	none (no result: Insulin prom inh)
COCCNC(=O)NC12CC3CC(CC(C3)C1)C2	none (no result: Insulin prom inh)
CC(C)(C)CC(=O)NCCCN1CCOCC1	none (no result: Insulin prom inh)
CCOC(=O)C1=C(c2ccccc2)N=C2SCC(=O)N2C1c1ccc(OC)c(OC)c1 (stereo not given)	none (no result: ROMK primary)
COCCCn1c(=S)[nH]c2c(sc3ccccc32)c1=O	ROMK primary 5.33, Cl transport mod 57.1 (no result: Insulin prom up)
COCCn1nnnc1CN(Cc1ccco1)Cc1cc2cc3c(cc2[nH]c1=O)OCO3	none (no result: ROMK primary, Cl transport mod)
O=C(CCNc1ccc(Cc2ccncc2)cc1)c1ccc([N+](=O)[O-])cc1	L major viab 101 (no result: Insulin prom inh)
CCN1C(=O)/C(=C\c2ccncc2)SC1=Nc1ccc(C)c(C)c1	L major viab 51.9 (no result: ROMK primary)
O=C(NCc1nc2ccccc2[nH]1)C1=C[C@@H](c2csc3ccccc23)C[C@@H](OCc2ccc(CO)cc2)O1	L major viab 95 (no result: ROMK primary, Insulin prom inh)
O=C(Cn1cc2c(n1)CCCC2)NC1CCN(Cc2ccccc2)CC1	L major viab 72.0 (no result: ROMK primary, Insulin prom inh)
CCCOC(=O)C1=C(C)NC2=C(C(=O)CC(C)(C)C2)C1c1ccc(N(C)C)cc1 (stereo not given)	none (no result: Insulin prom inh)
CCN1C(=O)C2(C(C#N)=C(N)Oc3c2c(C)nn3-c2ccccc2)c2ccccc21 (stereo not given)	L major viab 86 (no result: WT yeast gro inh, ROMK primary)
CC(C)(C)[C@H]1C=C(C(=O)N2CCN(Cc3ccc4c(c3)OCO4)CC2)O[C@@H](OCc2ccc(CO)cc2)C1	WT yeast gro inh 97 (no result: ROMK primary, Insulin prom inh)
COCCNc1oc(-c2ccc(C)cc2)nc1C#N	none
O=C(c1cc(-c2ccccc2)nc2ccccc12)N1CCc2ccccc2C1	WT yeast gro inh 71, L major viab 58 (no result: ROMK primary)
CCOc1ccc(-n2cc(C(=O)c3cc(Cl)ccc3O)cc(C#N)c2=O)cc1	WT yeast gro inh 59
C=CCOC(=O)C1CC=CCC1C(=O)Oc1ccc(F)cc1F (stereo not given)	none (no result: ROMK primary)
COc1ccc(C(=O)C/C(=C\C(=O)c2ccc(C)cc2)c2ccccc2)cc1	L major viab 52 (no result: Insulin prom inh)
CCCCN1C(=O)NC(NC(=O)c2ccco2)(C(F)(F)F)C1=O (stereo not given)	none (no result: ROMK primary)
COc1ccc(C(=O)Nc2ccc(Oc3nc(C)nc4sc(-c5ccccc5)cc34)cc2)cc1OC	none (no result: ROMK primary, Insulin prom inh)
CCN(CC)c1ccc(NC(=O)c2cnccn2)cc1S(=O)(=O)Nc1ccc(OC)cc1	L major viab 64
